Test results reported in PubChem BioAssay.
The source made the active and inactive calls.

Key:
[1] = system: Plasmodium falciparum Sir2 (PF13_0152, Sir2A); experiment: pfSir2 binders on small-molecule microarrays, primary screen, biochemical, small-molecule microarray, 635 nm fluorescence (AID 1098); settings: small-molecule microarray binding, fluorescence 635 nm; higher = more signal;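 also: score merges spot fluorescence intensity with its signal-to-noise ratio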
[2] = small-molecule microarray binders of probe aDKK1, primary screen, biochemical, biotinylated probe, 635/667 nm fluorescence (AID 1099); settings: higher = more signal;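 also: score merges 667nm spot fluorescence with signal to noise across triplicate slides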
[3] = small-molecule microarray binders of probe aCHRDL2, primary screen, biochemical, biotinylated probe, 635/667 nm fluorescence (AID 1100); settings: higher = more signal
[4] = splicing luciferase reporter signal modulators, primary screen, spliceosome inhibition project, cell-based, HEK293, splice +/- reporter (AID 1101); settings: luminescence, 24 h, higher = more signal, called active from +8 up or from −8 down;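 also: HEK293 cells carrying a splicing-competent luciferase reporter gene; test concentration not given here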
[5] = molecular target: Fibroblast growth factor 10 (Homo sapiens) (UniProt O15520); experiment: FGF10 binders on small-molecule microarrays, primary screen, biochemical, small-molecule microarray, 635 nm fluorescence (AID 1102); settings: FGF10 binding, fluorescence 635 nm, higher = more signal
Fibroblast growth factor 10 (Homo sapiens), sequence (O15520 whole entry, looked up): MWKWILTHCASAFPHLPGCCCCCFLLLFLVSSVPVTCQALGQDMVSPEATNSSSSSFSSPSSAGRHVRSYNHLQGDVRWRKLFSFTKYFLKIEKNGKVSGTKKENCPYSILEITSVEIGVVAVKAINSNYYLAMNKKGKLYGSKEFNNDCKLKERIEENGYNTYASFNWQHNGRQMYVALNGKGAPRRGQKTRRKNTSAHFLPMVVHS

[6] = system: glycogen synthase kinase-3 (GSK3A per assay name; protocol says GSK3B); experiment: GSK3 binders on small-molecule microarrays, primary screen, biochemical, small-molecule microarray, 635 nm fluorescence, GSK3A (AID 1103); settings: small-molecule microarray binding, fluorescence 635 nm; higher = more signal; also: the record names both GSK3A and GSK3B
[7] = molecular target: Epidermal growth factor receptor (Homo sapiens) (UniProt P00533); experiment: EGFR binders on small-molecule microarrays, primary screen, biochemical, small-molecule microarray, 635 nm fluorescence (AID 1104); settings: EGFR binding, higher = more signal;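 also: score merges 667 nm emission intensity with spot signal to noise over triplicate slides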
Epidermal growth factor receptor (Homo sapiens), sequence (P00533 whole entry, looked up): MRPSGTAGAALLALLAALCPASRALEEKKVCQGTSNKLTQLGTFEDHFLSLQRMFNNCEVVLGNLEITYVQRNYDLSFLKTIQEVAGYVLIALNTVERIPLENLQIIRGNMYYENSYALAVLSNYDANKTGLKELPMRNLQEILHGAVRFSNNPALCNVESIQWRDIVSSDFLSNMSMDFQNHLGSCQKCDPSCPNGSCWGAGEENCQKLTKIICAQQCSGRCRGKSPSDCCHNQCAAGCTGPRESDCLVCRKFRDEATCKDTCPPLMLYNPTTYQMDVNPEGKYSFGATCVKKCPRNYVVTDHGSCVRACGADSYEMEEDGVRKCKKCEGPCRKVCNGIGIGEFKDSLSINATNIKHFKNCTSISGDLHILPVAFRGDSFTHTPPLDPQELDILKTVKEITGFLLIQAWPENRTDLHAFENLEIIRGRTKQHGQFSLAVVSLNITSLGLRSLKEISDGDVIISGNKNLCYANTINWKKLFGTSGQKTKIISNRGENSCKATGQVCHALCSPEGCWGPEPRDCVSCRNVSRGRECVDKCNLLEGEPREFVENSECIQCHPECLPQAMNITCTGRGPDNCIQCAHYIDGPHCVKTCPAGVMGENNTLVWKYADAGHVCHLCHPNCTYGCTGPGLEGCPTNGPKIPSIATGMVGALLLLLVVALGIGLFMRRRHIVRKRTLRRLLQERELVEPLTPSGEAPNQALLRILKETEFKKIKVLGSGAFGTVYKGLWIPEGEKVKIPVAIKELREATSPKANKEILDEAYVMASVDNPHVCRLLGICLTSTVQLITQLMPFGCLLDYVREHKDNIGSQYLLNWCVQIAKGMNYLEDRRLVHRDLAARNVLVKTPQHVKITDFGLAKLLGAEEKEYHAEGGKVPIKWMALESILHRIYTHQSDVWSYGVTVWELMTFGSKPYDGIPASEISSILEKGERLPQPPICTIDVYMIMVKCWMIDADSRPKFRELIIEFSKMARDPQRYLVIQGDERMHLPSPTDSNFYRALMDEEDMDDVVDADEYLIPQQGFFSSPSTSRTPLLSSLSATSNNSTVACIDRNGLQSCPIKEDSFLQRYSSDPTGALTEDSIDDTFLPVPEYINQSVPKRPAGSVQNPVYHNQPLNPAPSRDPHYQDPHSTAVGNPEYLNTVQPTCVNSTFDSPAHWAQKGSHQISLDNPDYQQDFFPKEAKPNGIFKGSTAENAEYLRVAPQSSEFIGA

[8] = molecular target: Follistatin-related protein 3 (Homo sapiens) (UniProt O95633); experiment: FSTL3 binders on small-molecule microarrays, primary screen, biochemical, small-molecule microarray, 635 nm fluorescence (AID 1105); settings: FSTL3 binding, higher = more signal;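 also: score merges emission near 667 nm and signal to noise per printed spot across three slides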
Follistatin-related protein 3 (Homo sapiens), sequence (O95633 whole entry, looked up): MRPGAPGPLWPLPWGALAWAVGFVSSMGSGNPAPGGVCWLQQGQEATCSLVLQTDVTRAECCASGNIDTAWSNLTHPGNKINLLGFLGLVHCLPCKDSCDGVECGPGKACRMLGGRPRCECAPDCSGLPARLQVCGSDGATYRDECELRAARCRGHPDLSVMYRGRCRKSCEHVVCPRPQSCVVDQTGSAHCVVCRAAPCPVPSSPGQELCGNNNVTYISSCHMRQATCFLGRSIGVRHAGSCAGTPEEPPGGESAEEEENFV

[9] = molecular target: Dickkopf-related protein 1 (Homo sapiens) (UniProt O94907); experiment: DKK1 binders on small-molecule microarrays, primary screen, biochemical, small-molecule microarray, 635 nm fluorescence scan (AID 1106); settings: DKK1 binding, higher = more signal;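 also: score merges emission near 667 nm with signal to noise over three replicate slides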
Dickkopf-related protein 1 (Homo sapiens), sequence (O94907 whole entry, looked up): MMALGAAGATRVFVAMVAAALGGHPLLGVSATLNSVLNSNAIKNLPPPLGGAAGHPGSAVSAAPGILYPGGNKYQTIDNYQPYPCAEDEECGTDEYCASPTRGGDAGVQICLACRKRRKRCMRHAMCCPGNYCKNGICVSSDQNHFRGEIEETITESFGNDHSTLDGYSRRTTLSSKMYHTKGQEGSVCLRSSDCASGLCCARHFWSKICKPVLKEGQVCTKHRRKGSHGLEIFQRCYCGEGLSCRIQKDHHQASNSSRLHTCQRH

[10] = system: Inhibin beta A chain (activin A); experiment: INHBA (activin A) binders on microarrays, primary screen, biochemical, small-molecule microarray, 635 nm fluorescence scan (AID 1107); settings: small-molecule microarray binding, higher = more signal;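 also: mouse activin A protein probed at 4.33 µg/mL on printed slides; score merges bound-protein fluorescence near 667 nm with spot signal-to-noise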
[11] = system: Human papillomavirus type 1a protein E7 (residues 44-93); experiment: HPV1a E7 fragment binders on microarrays, primary screen, biochemical, small-molecule microarray, residues 44-93, 635 nm fluorescence (AID 1108); settings: small-molecule microarray binding, fluorescence 635 nm; higher = more signal;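 also: E7 fragment applied at 1 µg/mL in TBST for 1 h at 4 C; score combines spot fluorescence with its signal to noise ratio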
[12] = modulators of HCV replicon luciferase signal, primary screen, HCV replication inhibitor project, Huh7 cells, luciferase reporter (AID 1109); settings: 48 h, higher = more signal;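 also: huh7 hepatoma cells harbouring a luciferase neomycin HCV replicon reporter; luciferase luminescence as measure of HCV replicon replication; test concentration not given here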
[13] = molecular target: Left-right determination factor 2 (Homo sapiens) (UniProt O00292); experiment: LEFTY2 binders on small-molecule microarrays, primary screen, biochemical, small-molecule microarray, 635 nm fluorescence scan (AID 1110); settings: LEFTY2 binding, higher = more signal
Left-right determination factor 2 (Homo sapiens), sequence (O00292 whole entry, looked up): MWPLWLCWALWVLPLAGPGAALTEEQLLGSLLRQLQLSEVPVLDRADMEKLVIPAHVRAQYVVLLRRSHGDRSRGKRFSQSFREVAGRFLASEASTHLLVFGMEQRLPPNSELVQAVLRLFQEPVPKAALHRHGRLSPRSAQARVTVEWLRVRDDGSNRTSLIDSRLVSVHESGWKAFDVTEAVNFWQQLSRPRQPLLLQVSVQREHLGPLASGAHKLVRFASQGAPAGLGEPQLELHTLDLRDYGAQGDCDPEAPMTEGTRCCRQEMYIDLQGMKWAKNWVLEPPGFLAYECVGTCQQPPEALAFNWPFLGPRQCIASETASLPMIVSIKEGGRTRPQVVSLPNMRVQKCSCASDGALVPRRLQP

[14] = molecular target: Calmodulin-1 (Homo sapiens) (UniProt P0DP23); experiment: CALM1 binders on microarrays, EGTA buffer, profiling panel, biochemical, small-molecule microarray, Cy5-labelled CALM1 (AID 1111); settings: Cy5-CALM1 binding fluorescence, higher = more signal;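 also: labelled calmodulin applied in Tris saline Tween buffer holding calcium plus EGTA and DTT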
[15] = molecular target: Calmodulin-1 (Homo sapiens) (UniProt P0DP23); experiment: calcium-bound CALM1 binders on microarrays, profiling panel, artefact control for SMM control-protein annotation, biochemical, small-molecule microarray, Cy5-labelled CALM1, plus calcium (AID 1112); settings: Cy5-CALM1 binding fluorescence, higher = more signal;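 also: score merges spot fluorescence with signal to noise from triplicate slides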
[16] = small-molecule microarray binders of probe aWnt5a, primary screen, biochemical, biotinylated probe, 635/667 nm fluorescence (AID 1113); settings: higher = more signal;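 also: score merges 667 nm fluorescence intensity with signal-to-noise per printed feature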
[17] = small-molecule microarray binders of probe aShh, primary screen, biochemical, biotinylated probe, 635/667 nm fluorescence (AID 1114); settings: higher = more signal;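 also: probe is biotin-labelled aShh protein from a stem cell growth factor screen; measures binding of labelled protein to compounds printed on the slide; score merges feature fluorescence at 667 nm with signal-to-noise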
[18] = small-molecule microarray binders of probe aNog, primary screen, biochemical, biotinylated probe, 635/667 nm fluorescence (AID 1115); settings: higher = more signal;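 also: probe is biotinylated aNog protein used at 0.15 µg/mL for 1 h at 4 C; z-score combines 667 nm fluorescence of each spot with its signal to noise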
[19] = molecular target: Torsin-1A-interacting protein 1 (Homo sapiens) (UniProt Q5JTV8); experiment: LAP1 binders from COS7 cell lysate, primary screen, small-molecule microarray, 635/667 nm fluorescence (AID 1116); settings: COS7-hLAP1 lysate binding, 635 nm fluorescence, higher = more signal
Torsin-1A-interacting protein 1 (Homo sapiens), sequence (Q5JTV8 whole entry, looked up): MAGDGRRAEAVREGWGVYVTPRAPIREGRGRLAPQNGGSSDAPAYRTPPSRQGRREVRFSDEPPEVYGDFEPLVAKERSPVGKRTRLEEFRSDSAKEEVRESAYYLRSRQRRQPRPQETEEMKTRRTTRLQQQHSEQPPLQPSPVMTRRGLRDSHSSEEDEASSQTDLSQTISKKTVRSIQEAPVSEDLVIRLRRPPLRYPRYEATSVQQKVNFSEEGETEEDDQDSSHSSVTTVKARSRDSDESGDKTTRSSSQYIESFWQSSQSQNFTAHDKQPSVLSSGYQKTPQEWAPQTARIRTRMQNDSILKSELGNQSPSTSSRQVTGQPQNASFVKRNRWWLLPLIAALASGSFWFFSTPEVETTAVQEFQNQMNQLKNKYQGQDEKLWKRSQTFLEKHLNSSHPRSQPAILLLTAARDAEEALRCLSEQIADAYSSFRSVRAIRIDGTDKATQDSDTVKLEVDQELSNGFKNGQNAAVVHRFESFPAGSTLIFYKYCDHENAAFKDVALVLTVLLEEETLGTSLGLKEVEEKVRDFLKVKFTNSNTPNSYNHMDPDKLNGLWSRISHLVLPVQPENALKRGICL

[20] = molecular target: Alpha-bungarotoxin (Bungarus multicinctus) (UniProt P60615); experiment: alpha-bungarotoxin binders on microarray, profiling panel, artefact control for SMM control protein annotation, biochemical, small-molecule microarray, Alexa647 label, 635/667 nm fluorescence (AID 1117); settings: alpha-BTX-A647 binding fluorescence, higher = more signal
Alpha-bungarotoxin (Bungarus multicinctus), sequence (P60615 whole entry, looked up): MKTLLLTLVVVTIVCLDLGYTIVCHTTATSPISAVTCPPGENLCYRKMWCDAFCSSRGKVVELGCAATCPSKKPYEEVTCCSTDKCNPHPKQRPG

SMILES | composite z-score [1] | composite z-score [2] | composite z-score [3] | z-score [4] | composite z-score [5] | composite z-score [6] | composite z-score [7] | composite z-score [8] | composite z-score [9] | composite z-score [10] | composite z-score [11] | z-score [12] | composite z-score [13] | composite z-score [14] | composite z-score [15] | composite z-score [16] | composite z-score [17] | composite z-score [18] | composite z-score [19] | composite z-score [20]
O=C1C=C[C@@H](O)[C@@H]2[C@@H]3C(=O)N(c4cccc(Oc5ccccc5)c4)C(=O)[C@@H]3CC[C@@H]12 | 0.378 | -0.147 | -0.597 | -0.856 (inactive) | 0.322 | 0.499 | 0.386 | 0.438 | 0.503 | -0.0914 | 0.242 | -2.07 | 0.594 | -0.203 | -0.477 | -0.152 | -0.0626 | -0.381 | 0.503 | 0.0671
COC(=O)CC=C[C@@H](C)[C@@H](C=NOC[C@@H](C)[C@H](OCc1ccccc1)C(C)C)OC | 0.161 | -0.325 | -0.208 | -0.201 (inactive) | 0.286 | 0.103 | 0.146 | 0.102 | 0.426 | -0.283 | 0.281 | -0.759 | 0.364 | -0.481 | -0.79 | -0.096 | -0.19 | -0.116 | -0.062 | 0.215
COC(=O)[C@@H]1CC[C@H](C)[C@@H](c2ccc(C)cc2)N1C(=O)c1ccc(C=NO[C@@H](C)c2cc(-c3c(C)cc(C)cc3C)no2)cc1 | 0.321 | -0.12 | -0.144 | -1.04 (inactive) | 0.418 | 0.738 | 0.51 | 0.242 | 0.675 | 0.598 | 1.04 | -0.542 | 0.45 | 0.0785 | -0.37 | -0.0236 | -0.141 | 0.0373 | 0.722 | 0.208
COC(=O)CC=C[C@@H](C)[C@@H](C=NOC[C@@H](C)[C@H](OCc1ccccc1)C(C)C)NS(=O)(=O)c1ccc(C)cc1 | -0.196 | -0.439 | -0.75 | -0.21 (inactive) | -0.714 | -1.15 | -0.0573 | -0.888 | 0.0424 | 0.168 | -0.482 | -1.44 | 0.21 | -1.51 | -1.26 | -0.148 | -0.0977 | -0.541 | 0.161 | -1.25
COC(=O)[C@@H]1CC[C@H](C)[C@@H](c2ccc(Br)cc2)N1C(=O)C(F)(F)F | -0.324 | -0.215 | -0.174 | -0.0429 (inactive) | -0.329 | -0.657 | 0.0496 | -0.324 | -0.144 | 0.237 | -1.1 | -0.317 | 0.179 | -0.257 | 0.137 | -0.226 | -0.476 | -0.127 | -0.287 | 0.263
CCOC(=O)[C@H](Cc1ccccc1)NC(=O)CCC1CC(OC(=O)NCc2cccc3ccccc23)CC2(CCCC(COC(=O)NCCc3ccccc3OC)O2)O1 (stereo not given in full) | 0.405 | -0.0537 | -0.409 | 0.223 (inactive) | 0.791 | 0.583 | 0.454 | 1.07 | 0.331 | -0.251 | 0.881 | -1.06 | 0.584 | 0.38 | -0.298 | -0.195 | 0.191 | -0.138 | 0.135 | 0.635
COc1ccc(COC(=O)NN=C2C[C@@H](O)[C@@H](O)[C@@H]3[C@@H]4C(=O)N(C5CCCCC5)C(=O)[C@@H]4CC[C@@H]23)cc1 | -0.123 | 0.202 | 1.38 | 0.299 (inactive) | -0.28 | -0.145 | -0.583 | -0.248 | -0.88 | 0.105 | 0.14 | -1.76 | 0.0141 | -0.53 | -0.811 | -0.0529 | -0.0769 | -0.261 | -0.011 | 0.229
COc1ccc(O[C@H]2C=C[C@@H](c3ccccc3)O[C@@H]2COC(=O)NCc2cccc3ccccc23)cc1 | -0.101 | 0.0187 | 0.173 | -0.134 (inactive) | 0.0748 | -0.131 | -0.168 | 0.1 | 0.269 | 0.763 | 0.125 | -2.19 | -0.0808 | -0.413 | -0.329 | -0.104 | 0.23 | -0.116 | 0.469 | 0.33
CCOC(=O)[C@H](CC(C)C)NC(=O)CCC1CC(OC(=O)NCc2ccc3c(c2)OCO3)CC2(CCCC(COC(=O)NCCc3ccc(Cl)cc3)O2)O1 (stereo not given in full) | 0.193 | -0.0218 | -0.514 | 0.0274 (inactive) | 0.525 | 0.293 | 0.199 | 0.829 | 0.96 | 0.101 | 0.838 | 0.225 | 0.582 | -0.131 | -0.572 | -0.0556 | -0.283 | -0.363 | 0.426 | 0.983
COc1ccc(O[C@H]2C=C[C@@H](C#Cc3ccccc3)O[C@@H]2CO)cc1 | 0.544 | -0.139 | -0.253 | 1.45 (inactive) | 0.535 | -0.139 | 0.316 | -0.0229 | 0.377 | 1.08 | 0.342 | -2.17 | -0.0192 | 1.42 | 0.493 | -0.124 | 0.0048 | -0.0428 | 0.158 | 0.439
CCOC(=O)CCN1C(=O)[C@H]2[C@H]3[C@H](O)[C@H](O)CC(=NOCC=C(C)CCC=C(C)C)[C@H]3CC[C@H]2C1=O | -0.319 | 0.28 | -0.154 | 0.0511 (inactive) | 0.245 | -0.709 | 0.52 | -0.789 | -0.185 | -1.82 | -0.11 | -0.409 | 0.199 | -0.38 | -0.488 | -0.103 | -0.221 | -0.1 | -0.393 | 0.271
COC(=O)[C@H](C)NC(=O)CCC1CC(OC(=O)NCc2ccc3c(c2)OCO3)CC2(CCCC(COC(=O)NCCCN3CCCC3=O)O2)O1 (stereo not given in full) | 0.842 | -0.286 | -0.189 | 0.245 (inactive) | 0.601 | 1.28 | 0.638 | 0.856 | 1.41 | -0.109 | 1.32 | -1.87 | 0.849 | 0.924 | -0.151 | -0.0644 | -0.186 | 0.0215 | 0.286 | 0.88
